# Activity calls are given as the source filed them.
# Assays:
# [1] = optical density shifts of acrAB sulA E. coli – strain DRC41, OD650, 48 h, E. coli filamentation inducer project, primary screen (AID 1152); settings: higher = more signal, called active from +8 up or from −8 down;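 note: E. coli MC1000 strain DRC41 lacking acrAB efflux pump and sulA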
# [2] = probe aLefty1 binding on compound microarray – biochemical, small-molecule microarray, 635/667 nm fluorescence, primary screen (AID 1153); settings: higher = more signal;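 note: score merges spot fluorescence with signal-to-noise ratio from the scanned slide images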
# [3] = plasmodial surface anion channel blockers, osmotic lysis – cell-based, P. falciparum Indochina, OD700, 1 h, primary screen (AID 1154); settings: P. falciparum Indochina infected RBC osmotic lysis, higher = more signal, called active from +8 up or from −8 down
# [4] = plasmodial surface anion channel blockers, osmotic lysis – cell-based, P. falciparum Indochina, OD700, 2 h, primary screen (AID 1155);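 note: lysis reports solute entry through the parasite surface anion channel PSAC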; settings: P. falciparum Indochina infected erythrocytes, higher = more signal, called active from +8 up or from −8 down
# [5] = changes in parasitized red cell lysis, either direction – P. falciparum Indochina, OD700, 3 h, PSAC antagonist project, primary screen (AID 1156); settings: P. falciparum-infected erythrocytes, osmotic lysis, higher = more signal, called active from +8 up or from −8 down
# [6] = plasmodial surface anion channel blockers, osmotic lysis – cell-based, P. falciparum Indochina, OD700, 18 h, primary screen (AID 1157); settings: P. falciparum Indochina infected erythrocytes, osmotic lysis OD700, 18 h; higher = more signal, called active from +8 up or from −8 down
# [7] = S6 kinase pathway phospho-S6 level changes – cell-based, A549, cytoblot, luminescence, serum-stimulated, primary screen (AID 1158); settings: 5 h, higher = more signal;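 note: serum-stimulated A549 lung adenocarcinoma cells; signal is phosphorylated S6 detected by cytoblot immunostaining with HRP secondary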
# [8] = target: NADPH oxidase 2 (Homo sapiens) (UniProt P04839); assay: compounds shifting NOX2 Amplex Red fluorescence – cell-based, HEK293-NOX2, PMA-stimulated, NOX inhibitor project, primary screen (AID 1159); settings: 45 min, higher = more signal, called active from +8 up or from −8 down; note: test concentration not given here
# [9] = target: NADPH oxidase 4 (Homo sapiens) (UniProt Q9NPH5); assay: compounds shifting NOX4 Amplex Red fluorescence – cell-based, HEK293-NOX4, tetracycline-induced, NOX inhibitor project, primary screen (AID 1160); settings: HEK293-NOX4, Amplex Red H2O2 fluorescence, 45 min; higher = more signal, called active from +8 up or from −8 down
# [10] = target: NADPH oxidase 5 (Homo sapiens) (UniProt Q96PH1); assay: compounds shifting NOX5 Amplex Red fluorescence – cell-based, HEK293-NOX5, NOX inhibitor project, primary screen (AID 1161); settings: HEK293-NOX5, ionomycin, 45 min, higher = more signal
# Chain of NADPH oxidase 5 (Homo sapiens) (Q96PH1 whole entry, looked up): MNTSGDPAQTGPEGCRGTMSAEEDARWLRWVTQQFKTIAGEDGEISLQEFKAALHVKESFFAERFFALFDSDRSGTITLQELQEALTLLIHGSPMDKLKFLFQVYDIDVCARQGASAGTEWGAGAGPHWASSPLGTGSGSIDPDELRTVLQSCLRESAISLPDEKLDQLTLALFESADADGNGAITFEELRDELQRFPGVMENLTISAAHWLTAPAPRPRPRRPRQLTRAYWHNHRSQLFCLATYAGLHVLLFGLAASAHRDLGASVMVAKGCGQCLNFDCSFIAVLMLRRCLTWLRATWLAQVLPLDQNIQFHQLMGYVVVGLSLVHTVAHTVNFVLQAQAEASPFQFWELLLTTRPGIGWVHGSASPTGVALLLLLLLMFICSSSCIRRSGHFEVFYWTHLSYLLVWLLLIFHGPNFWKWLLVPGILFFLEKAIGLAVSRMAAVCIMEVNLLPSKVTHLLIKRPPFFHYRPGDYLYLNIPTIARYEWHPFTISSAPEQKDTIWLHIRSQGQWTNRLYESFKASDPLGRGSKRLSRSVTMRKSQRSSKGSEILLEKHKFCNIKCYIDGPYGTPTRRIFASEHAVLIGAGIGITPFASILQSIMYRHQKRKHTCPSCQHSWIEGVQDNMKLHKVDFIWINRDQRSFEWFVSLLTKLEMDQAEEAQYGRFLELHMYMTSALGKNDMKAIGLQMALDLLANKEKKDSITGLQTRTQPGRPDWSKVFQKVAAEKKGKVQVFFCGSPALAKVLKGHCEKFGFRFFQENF
# Chain of NADPH oxidase 2 (Homo sapiens) (P04839 whole entry, looked up): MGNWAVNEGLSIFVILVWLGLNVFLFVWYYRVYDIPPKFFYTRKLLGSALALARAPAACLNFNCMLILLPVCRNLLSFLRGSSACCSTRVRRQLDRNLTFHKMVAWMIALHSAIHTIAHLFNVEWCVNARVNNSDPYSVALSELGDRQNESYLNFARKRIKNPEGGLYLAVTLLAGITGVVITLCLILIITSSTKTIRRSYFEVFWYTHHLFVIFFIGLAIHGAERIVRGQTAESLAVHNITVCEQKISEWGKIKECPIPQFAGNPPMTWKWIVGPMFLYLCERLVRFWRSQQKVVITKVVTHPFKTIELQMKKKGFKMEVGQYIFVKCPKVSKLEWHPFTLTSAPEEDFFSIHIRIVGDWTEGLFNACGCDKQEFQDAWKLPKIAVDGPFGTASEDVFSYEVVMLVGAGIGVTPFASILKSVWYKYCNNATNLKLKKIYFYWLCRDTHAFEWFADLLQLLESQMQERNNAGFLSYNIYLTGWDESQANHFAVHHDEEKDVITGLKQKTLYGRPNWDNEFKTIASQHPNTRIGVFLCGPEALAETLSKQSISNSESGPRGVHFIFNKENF
# Chain of NADPH oxidase 4 (Homo sapiens) (Q9NPH5 whole entry, looked up): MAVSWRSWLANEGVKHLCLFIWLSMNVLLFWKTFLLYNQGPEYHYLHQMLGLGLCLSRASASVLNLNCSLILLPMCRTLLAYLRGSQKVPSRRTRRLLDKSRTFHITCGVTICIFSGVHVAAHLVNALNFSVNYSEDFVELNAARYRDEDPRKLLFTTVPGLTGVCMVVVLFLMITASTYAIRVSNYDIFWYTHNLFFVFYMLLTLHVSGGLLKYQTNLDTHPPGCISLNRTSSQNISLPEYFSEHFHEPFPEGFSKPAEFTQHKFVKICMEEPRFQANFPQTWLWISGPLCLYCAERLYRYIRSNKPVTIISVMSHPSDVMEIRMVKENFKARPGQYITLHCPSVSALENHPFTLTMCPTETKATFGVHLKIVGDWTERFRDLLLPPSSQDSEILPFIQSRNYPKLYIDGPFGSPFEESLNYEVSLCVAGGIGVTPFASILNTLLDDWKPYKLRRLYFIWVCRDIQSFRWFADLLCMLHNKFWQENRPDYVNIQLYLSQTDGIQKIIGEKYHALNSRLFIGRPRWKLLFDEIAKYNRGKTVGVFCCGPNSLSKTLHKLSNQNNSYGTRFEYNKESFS
SMILES,z-score [1],composite z-score [2],z-score [3],z-score [4],z-score [5],z-score [6],z-score [7],z-score [8],z-score [9],z-score [10]
COC(=O)[C@@H]1N=C(c2ccc(OCCCO)cc2)O[C@@H]1c1ccccc1,0.813 (inactive),-0.717,24.5 (active),12.5 (active),-1.03 (inactive),0.82 (inactive),0.264,-0.499 (inactive),1.02 (inactive),-0.273
O=C1OCCC/C=C\[C@H]2OC34C=CCN(c5ccc6ccccc6c5)C(=O)[C@H]3N(CCO)C(=O)[C@@H]4C12 (stereo not given in full),-0.067 (inactive),0.0313,2.17 (inactive),0.476 (inactive),0.217 (inactive),0.532 (inactive),0.235,0.356 (inactive),-0.419 (inactive),1.81
CCOC(=O)C[C@H]1[C@H](OC(=O)c2cc3ccccc3oc2=O)[C@@H](NC(=O)c2ccc3ccccc3n2)c2cc(OCCCO)ccc2N1C(=O)Cc1ccc(OC)cc1,0.116 (inactive),0.0774,8.66 (active),1.33 (inactive),0.635 (inactive),0.745 (inactive),-0.0026,1.01 (inactive),1 (inactive),1.53
CCCC=C(CCC)[C@@H](NS(=O)(=O)CC12CCC(CC1=O)C2(C)C)c1ccc(C(=O)OC)cc1 (stereo not given in full),-0.645 (inactive),0.0345,-0.777 (inactive),-0.825 (inactive),-0.399 (inactive),-1.81 (inactive),0.922,0.219 (inactive),0.669 (inactive),2.48
CC1CC/C=C\[C@H]2OC34C=CCN(C(C)C)C(=O)[C@H]3N(CCO)C(=O)[C@@H]4C2C(=O)O1 (stereo not given in full),0.904 (inactive),-0.101,0.158 (inactive),0.22 (inactive),-0.285 (inactive),0.112 (inactive),1.86,2.21 (inactive),-0.785 (inactive),2.03
COC(=O)[C@@]1(Cc2ccc(OC)cc2)[C@H]2c3cc(C(=O)N(C)C)n(Cc4ccc(C)o4)c3C[C@H]2CN1C(=O)c1ccccc1,-0.155 (inactive),0.346,4.12 (inactive),0.057 (inactive),1.3 (inactive),0.594 (inactive),1.5,-0.351 (inactive),-0.0809 (inactive),-3.41
CCCC=C(CCC)[C@@H](NC(=O)c1cccs1)c1ccc(C(=O)OC)cc1,-1.24 (inactive),0.911,-1.3 (inactive),-0.864 (inactive),-1.72 (inactive),-1.27 (inactive),1.28,0.0754 (inactive),1.74 (inactive),2.06
COCCCNC(=O)[C@@]1(Sc2ccc(C)cc2)CC(=O)N(C2Cc3ccccc3C2)[C@@H]1c1ccc(CO)cc1,0.625 (inactive),0.0653,1.86 (inactive),-0.562 (inactive),1.03 (inactive),-1.78 (inactive),2.12,0.00261 (inactive),-0.107 (inactive),-1.76
CN(C)C(=O)[C@]1(Cc2ccccc2CN=[N+]=[N-])N=C(c2ccc(OCCCO)cc2)O[C@@H]1c1ccccc1,-0.532 (inactive),0.457,27.1 (active),22.9 (active),1.76 (inactive),0.96 (inactive),1.87,-4 (inactive),-2.05 (inactive),-1.94
CCCCN1CC=CC23O[C@@H]4/C=C\CCCOC(=O)C4[C@H]2C(=O)N(CCO)[C@@H]3C1=O (stereo not given in full),1.18 (inactive),-0.297,0.978 (inactive),1.05 (inactive),0.504 (inactive),0.628 (inactive),-0.246,1.28 (inactive),0.314 (inactive),1.5
CC(CO)N1C(=O)[C@]2(C)C3C(=O)OCCC/C=C\[C@H]3OC23C=CCN(c2ccc(Cl)cc2)C(=O)[C@@H]13 (stereo not given in full),0.79 (inactive),-0.062,0.423 (inactive),0.576 (inactive),1.94 (inactive),0.5 (inactive),-0.021,1.25 (inactive),-0.0121 (inactive),1.33
CCOC(=O)C[C@H]1[C@H](OC(=O)c2cc3ccccc3oc2=O)[C@@H](NC(=O)c2ccccc2)c2cc(OCCCO)ccc2N1C(=O)c1ccccc1,0.0768 (inactive),0.158,0.609 (inactive),-1.44 (inactive),-0.35 (inactive),-2.88 (inactive),0.312,-0.423 (inactive),-1.07 (inactive),-0.713
C=CC[C@@]1(C(=O)NCCCOC)N=C(c2ccc(OCCCO)cc2)O[C@@H]1c1ccccc1N=[N+]=[N-],1.37 (inactive),0.545,30.7 (active),29.4 (active),1.93 (inactive),2.16 (inactive),-0.217,-3.32 (inactive),-0.66 (inactive),-1.64
CN1C2C=C(CCCO)C(C3C(=O)N(C(N)=O)C(=O)C32)C1C1CC1 (stereo not given),-0.625 (inactive),-0.188,-0.234 (inactive),-0.0718 (inactive),-0.624 (inactive),-0.0366 (inactive),-0.896,0.191 (inactive),-0.07 (inactive),0.257
CC(C)N1CC=CC23O[C@@H]4C=CCCOC(=O)C4[C@H]2C(=O)N(CCCO)[C@@H]3C1=O (stereo not given in full),2.91 (inactive),0.0656,-0.0633 (inactive),-0.706 (inactive),1.3 (inactive),-0.646 (inactive),0.842,-1.67 (inactive),-2.17 (inactive),-2.78
NCCCCCNC(=O)[C@H]1C[C@H]2C(=O)N3CCC[C@H]3C(=O)N2[C@H]1c1cccc(OCCO)c1,-0.068 (inactive),0.984,3.03 (inactive),0.598 (inactive),0.428 (inactive),0.301 (inactive),-0.413,2.6 (inactive),0.413 (inactive),2.48
COCCOC(=O)N1C(=O)[C@@]2(c3cc(C#CC4(O)CCCCCC4)ccc31)[C@H](c1ccc(O)cc1)N1[C@H](c3ccccc3)[C@H](c3ccccc3)OC(=O)[C@H]1[C@@H]2C(=O)N1CCN(c2ncccn2)CC1,-0.533 (inactive),0.477,0.138 (inactive),0.525 (inactive),-0.166 (inactive),-0.0236 (inactive),0.159,1.54 (inactive),0.996 (inactive),1.11
CCOC(=O)C1=CC[C@@H](c2ccccc2F)N(S(=O)(=O)c2ccc(C)cc2)[C@H]1c1ccccc1,-1.33 (inactive),-0.0544,0.353 (inactive),1.17 (inactive),0.0175 (inactive),0.338 (inactive),-0.445,0.941 (inactive),0.6 (inactive),2.18
COc1cc2c(cc1O)C(C1CC1)N(Cc1cccc(OC(F)(F)F)c1)CC2 (stereo not given),-0.933 (inactive),-0.105,2.92 (inactive),0.325 (inactive),-0.222 (inactive),0.032 (inactive),-0.759,-5.01 (inactive),-2.98 (inactive),-4.25
CC(C)[Si](C#C[Si](C(C)C)(C(C)C)C(C)C)(O[C@H](c1ccccc1)c1cn(Cc2ccccc2)nn1)C(C)C,1.25 (inactive),0.0997,0.62 (inactive),0.267 (inactive),-0.351 (inactive),0.136 (inactive),-0.25,-0.734 (inactive),-1.17 (inactive),-0.932
COC(=O)C1=CC(CCCO)=CC(c2cccs2)N(C)C=C1C(=O)OC (stereo not given),-0.35 (inactive),0.147,2.47 (inactive),0.596 (inactive),0.148 (inactive),0.426 (inactive),-0.481,0.467 (inactive),-1.36 (inactive),0.931
COc1ccc(CCNC(=O)[C@@]2(Sc3ccc(C)cc3)CC(=O)N(Cc3ccccc3C(F)(F)F)[C@@H]2c2ccc(CO)cc2I)cc1,0.729 (inactive),0.0701,7.89 (inactive),1.43 (inactive),0.932 (inactive),0.844 (inactive),-0.513,0.933 (inactive),-2.09 (inactive),0.713
